This is a sample that favours compounds with a hit; in the whole collection about 0.43% have one here.
aGlu spleen mod = inhibitors or activators of human alpha-glucosidase in spleen homogenate | human spleen homogenate, 4-MU-alpha-glucoside fluorescence | Potency, µM (series often up to 79.9 µM), for the others: at the top dose activity change, negative = inhibition, hits mostly inhibitors | P10253 | 240,000 tested, 0.006% active;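 further: potency means the concentration at half of the fitted maximal effect; 0% = enzyme with vehicle and -100% = no enzyme basal signal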
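Human spleen homogenate (1 ug) incubated with compounds and 1 mM 4-methylumbelliferyl-alpha-D-glucopyranoside in pH 5.0 citrate/phosphate buffer, 37 C, 40 min. Stopped at pH 10; 4-MU fluorescence (Ex 365/Em 440 nm); AC50 by Hill fit.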
aGal spleen mod = inhibitors or activators of human alpha-galactosidase in spleen homogenate; P06280; human spleen homogenate, 4MU-alpha-Gal fluorescence, 40 min; Potency, µM (doses to about 80 µM), for inactives: at the highest dose activity change, negative = inhibition, hits mostly inhibitors; 240,000 tested, 0.008% active;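 further: potency means the concentration at half of the fitted maximal effect; 0% = enzyme with vehicle and -100% = no enzyme basal signal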
Target sequence (P06280 32-429 limits assumed): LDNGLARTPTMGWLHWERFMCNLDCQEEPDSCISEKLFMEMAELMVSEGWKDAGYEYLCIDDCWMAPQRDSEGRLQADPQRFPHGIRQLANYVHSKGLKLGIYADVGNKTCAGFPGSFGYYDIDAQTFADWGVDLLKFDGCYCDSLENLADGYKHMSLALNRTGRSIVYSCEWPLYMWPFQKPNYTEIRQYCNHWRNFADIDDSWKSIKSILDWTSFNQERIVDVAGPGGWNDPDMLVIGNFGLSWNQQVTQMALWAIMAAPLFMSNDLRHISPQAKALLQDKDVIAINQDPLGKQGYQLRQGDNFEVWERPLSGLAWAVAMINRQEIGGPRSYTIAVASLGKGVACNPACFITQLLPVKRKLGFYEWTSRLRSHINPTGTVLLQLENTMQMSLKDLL
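qHTS titration in buffer at pH 5.0. Alpha-galactosidase activity in spleen homogenate was measured via 4-methylumbelliferone release from 1 mM fluorogenic substrate after 40 min at 37C and a pH 10 stop. AC50 came from Hill fits of control-normalized data.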
GAA inh = inhibitors of human lysosomal alpha-glucosidase; P10253; purified human GAA, 4-MU-alpha-glucoside fluorescence; Potency, µM (titrated, usually from 76.9 µM), inactives show top-dose activity change, negative = inhibition, most hits filed as inhibitors; 200,000 tested, 0.005% active; AID 1466;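 further: potency means the concentration at half of the fitted maximal effect; plate controls were uninhibited enzyme wells for no effect and no-enzyme background for full effect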
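Human enzyme at 4 nM with 400 uM 4-methylumbelliferyl-alpha-D-pyranoside, citrate/phosphate buffer pH 5.0, 0.005% Tween-20, 20 min at room temperature. Compounds up to 77 uM. 4-MU fluorescence (Ex 365/Em 440) read after NaOH/glycine stop; AC50 from Hill fit.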
N370S GC mod = inhibits or activates N370S mutant glucocerebrosidase. P04062. N370S GC spleen homogenate, 4MU-glucoside fluorescence. Potency, µM (top dose mostly 59.4 µM), for the others: top-dose activity change, negative = inhibition, usual class: inhibitors. 330,000 tested, 0.092% active. AID 2101;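 further: potency means the concentration at half of the fitted maximal effect; 0% = full enzyme activity and -100% = no enzyme basal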
GAA glycogen = alters human alpha-glucosidase cleavage of glycogen; P10253; recombinant GAA, glycogen substrate, Amplex Red glucose oxidase fluorescence; Potency, µM (titrated, usually from 76.4 µM), for inactives: at the top dose activity change, negative = inhibition, usual class: inhibitors; 300,000 tested, 0.38% active;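 further: potency means the concentration at half of the fitted maximal effect; 0% = full enzyme reaction and -100% = no-enzyme basal signal; the screen sought inhibitors and activators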
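Recombinant human enzyme (4 nM); glycogen substrate; 37 C, 40 min, pH 5.0. Readout: coupled glucose oxidase/Amplex Red fluorescence.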
GLA inh pH 4.5 = inhibitors of human alpha-galactosidase A at pH 4.5; P06280; purified enzyme, 4-MU-alpha-Gal fluorescence, pH 4.5; activity change, negative = inhibition, % at 105 µM; 230,000 tested, under 10 active; AID 1467;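 further: 0% = full activity with enzyme and -100% = basal without enzyme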
* = called active by the depositor; ? = inconclusive; / = no result shown; [ ] = another dose, or the depositor's remark. The call rests on the fitted dose curve; in most records, active means well fitted curve in the direction sought with a large enough effect; inconclusive means small, poorly fitted or top-dose-only effect, or another doubt; inactive means no such curve, though single readings can be large; an effect the other way counts as inactive or inconclusive.

SMILES	aGlu spleen mod	aGal spleen mod	GAA inh	N370S GC mod	GAA glycogen	GLA inh pH 4.5
Cc1ccn2c(Nc3ccc4c(c3)OCO4)c(-c3ccc(C)o3)nc2c1	/	/	/	/	4µM*	/
Cc1ccc(C)c(N2CCN(S(=O)(=O)c3ccc4c(c3)CCC(=O)N4)CC2)c1	3%	2%	0%	-12%	-1%	-3
OC1CCN(C(=S)Nc2ccc(Nc3ccccc3)cc2)CC1	5%	2%	8%	-1%	4µM*	-2
Cc1c(NC(C)C)c(=O)n(-c2ccccc2)n1C	-7%	2%	/	-1%	/	-13
Oc1ccc(N2CCN(c3ncnc4sc5c(c34)CCC5)CC2)cc1	-4%	17%	0%	-18%	14µM*	5
Clc1cccc(Cl)c1/C=N\Nc1nccs1	-5%	-2%	-4%	22%	28µM*	6
S=C(NCc1ccccc1)NCc1ccccc1Cl	/	/	/	-10%	-11%[76.3 µM]	/
O=C(O)c1cc(O)c2c(c1)[C@H]([C@H]1c3cc(C(=O)O)cc(O)c3C(=O)c3c(O[C@@H]4OC(CO)C(O)C(O)C4O)cccc31)c1cccc(O[C@@H]3OC(CO)C(O)C(O)C3O)c1C2=O (stereo not given in full)	1%	?	/	-23%	/	-12
CC1=NNC(=O)C1CC(=O)N/N=C/C(Br)=C/c1ccccc1 (stereo not given)	12%	14%	/	-3%	?	0
C=CCN1CC(C(=O)N(CCCN(C)C)C(=O)NCC)CC2c3cccc4[nH]cc(c34)CC21 (stereo not given)	-3%	-1%	/	-3%	/	/
CCOc1ccc(S(=O)(=O)Nc2ccccc2SC)cc1	-6%	-7%	-6%	-1%	1%	-5
Cc1ccnc(Nc2nc(-c3ccc(O)c(O)c3)cs2)c1	/	/	/	1%	6.3µM*	/
O=C(NNc1nc2cc3c(cc2s1)OCO3)c1ccc(F)cc1	4%	9%	6%	-3%	28µM*	7
Cc1ccc(SCc2cc(=O)c3c(=O)n(-c4ccccc4)[nH]c3[nH]2)cc1	-2%	-4%	-14%	-5%	10µM*	-15
Cc1ccc(CNC(=O)Nc2cccs2)cc1	-7%	6%	-6%	10%	28µM*	-3
Cc1[nH]n(-c2ccc(Cl)c(Cl)c2)c(=O)c1CCO	-4%	-5%	-5%	-4%	22µM*	2
COC(=O)[C@H](C)NC(=O)C/C=C\[C@@H](C)[C@@H](CO)OC	1%[17.4 µM]	4%[17.5 µM]	/	6%[12.8 µM]	/	/
COc1c(-c2ccc(O)c(O)c2)oc2cc(O)cc(O)c2c1=O	3%	-6%	/	-10%	35µM*	-8
COc1ccc(C(=O)c2ccccc2)c2c(O)ccc(C(=O)c3ccccc3)c12	5%	6%	-5%	5%	-3%	5
CCN(CC)C(=O)CC(c1ccc(OC)cc1)c1c(OC)cc(OC)c2c(-c3ccccc3)cc(=O)oc12 (stereo not given)	1%	9%	/	13%	/	/
COC(=O)[C@H](Cc1ccccc1)NC(=O)C/C=C\[C@@H](C)[C@@H](CO)OC	-4%[17.4 µM]	-7%[17.5 µM]	/	1%[12.8 µM]	/	/
O=C(N/N=C/C1CCCCC1)c1ccccn1	4%	6%	-4%	6%	?	-6
Cc1ccc(C)c(N2CCN(S(=O)(=O)c3ccc4c(c3)NC(=O)CC(=O)N4)CC2)c1	/	/	/	14µM*	-9%[76.3 µM]	/
COc1ccc(C)cc1NC(=O)C1CCN(S(C)(=O)=O)CC1	/	/	/	-1%	35µM*	/
Cc1cc(C)c2ccc3c(C)c(C)nc3c2[nH]1	/	-5%	?	7.1µM*	7%	-10
SMILES	aGlu spleen mod	aGal spleen mod	GAA inh	N370S GC mod	GAA glycogen	GLA inh pH 4.5
COC(=O)Cc1nc(Nc2ccccc2)sc1C	11%	-2%	3%[15.4 µM]	3%	?	7
COc1cc(/C=C2/NC(=O)N(Cc3ccccc3F)C2=O)cc(OC)c1O	-14%	?	?	-17%	?	?
CCN(CCN(C)C)C(=O)C1CCN(S(=O)(=O)c2c(C)noc2/C=C/c2ccccc2F)CC1	/	/	/	7.1µM*	0%[76.3 µM]	/
COc1cc(Cl)ccc1NC(=O)COc1ccccc1C(=O)N1CCN(c2ccc(O)cc2)CC1	0%	-2%	1%	15%	18µM*	3
NC(N)=N/N=C/c1ccccc1	-1%	0%	-3%	3%	7%	-6
O=C1CC(c2ccc(F)cc2)c2c(c3ccccc3[nH]c2=O)O1 (stereo not given)	/	/	/	/	13%[76.3 µM]	/
CCn1c2ccccc2c2cc(CN3CCN(Cc4cc(OC)ccc4O)CC3)ccc21	-1%	1%	-15%	-12%	7.9µM*	-9
NC(=NCCCCCCN=C(N)/N=C(\N)Nc1ccc(Cl)cc1)/N=C(\N)Nc1ccc(Cl)cc1	3%	-23%	/	6.3µM*	4%[76.3 µM]	-3
COc1ccc(Br)cc1CNc1ccc(N2CCOCC2)cc1	/	/	/	-7%	22µM*	/
CC(=O)Nc1sc2c(c1C(c1cccc(Cl)c1)N1CCN(CCO)CC1)CCCC2 (stereo not given)	-1%	6%	-13%	18µM*	6%	-10

High-throughput results from PubChem.
